From PubChem BioAssay
Mdm2-MdmX inh: disrupts the human Mdm2-MdmX interaction. O15151+Q00987. SaOS-2 split-luciferase Mdm2/MdmX complementation, luminescence. inhibition, % at 8 µM. 330,000 compounds, 3% hits. AID 485346;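 active = inhibition of at least 50% at 8 µM in the primary screen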
MPTP inh: permeability transition pore inhibition; 360,000 compounds, 1.4% hits; isolated mouse mitochondria, Ca2+ swelling absorbance, 30 min; inhibition, % at 10 µM; AID 602449;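 active = inhibition of 50% or more, scaled per plate between neutral and stimulator controls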;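 also: 0% = DMSO wells given calcium and 100% = 1 mM EGTA wells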
GRIN3A LBD mod: modulators (binders) of human NR3A ligand-binding domain | NR3A LBD differential scanning fluorimetry, Tm shift; 0% = protein alone, 100% = glycine-bound protein | Tm shift relative to glycine control, % at 25 µM | 340,000 compounds, 2.5% hits;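 active = melting temperature shift of at least 10% of the positive control shift, at one fixed dose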
Beta apoptosis: beta cell apoptosis inhibition; INS-1E cytokine-induced death, ATP luminescence, 48 h; percent of positive-control rescue, neutral wells zero; protection from apoptosis, % (no concentration beside the values); 300,000 compounds, 0.8% hits;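 active = Every replicate reaches about 75%, or at least half do and their mean reaches it too, limit read from the data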;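 also: 0% = cytokine-treated negative control wells and 100% = positive control rescue; higher means more ATP so stronger rescue from cytokine killing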
SKKanGAS inh: inhibitors of SKKanGAS S. pyogenes growth in kanamycin (SK-promoter or general growth effect); BacTiter-Glo, 6 h; inhibition, % at 7.5 µM; 300,000 compounds, 1.3% hits; AID 1662;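 active = mean replicate score, as percent of positive control median, at least 50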;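 also: strain carries kanamycin resistance gene driven by streptokinase promoter and grows in 40 µg/ml kanamycin; loss of luminescence reflects streptokinase promoter inhibition or plain growth inhibition; 0% = median of DMSO wells and 100% = positive control at its reference dose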
CSC inhib: cancer stem cell inhibition. cancer stem cell-like cells viability, luminescence. inhibition, % at 7.5 µM. 300,000 compounds, 1.1% hits; in the data active = inhibition above about 75%; tested in HMLE shEcad cells
Mdm2 MdmX conf: confirmation of human Mdm2/MdmX interaction inhibitors | shares compounds with Mdm2-MdmX inh | Mdm2-MdmX binding, luminescent assay | inhibition, % at 8 µM | 10,000 compounds, 55% hits; in the data active = inhibition above about 40%
FLuc counter: full-length luciferase inhibition in Mdm2/MdmX counter-screen. shares compounds with Mdm2-MdmX inh. SaOS-2 full-length luciferase counterscreen, luminescence. inhibition, % at 8 µM. 6,200 compounds, 77% hits;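 active = mean inhibition at 8 µM reaching about 37%, which flags the compound as non-specific, limit read from the data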;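 also: p53-null SaOS-2 cells with luciferase driven by a doxycycline-inducible promoter; compound on cells about two nights before reading with doxycycline added after day one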
Active calls of the source: *; nt = no result given. A selection: hits, their analogues and other compounds. The true share with any hit is near 6.9%.

SMILES | Mdm2-MdmX inh | MPTP inh | GRIN3A LBD mod | Beta apoptosis | SKKanGAS inh | CSC inhib | Mdm2 MdmX conf | FLuc counter
COc1cc(C2CC(=O)N(c3ccc(C)cc3)C(=O)C2)cc(OC)c1OC | 54* | 0 | 0 | 7 | -13 | 50 | 41* | 61*
COc1ccc2c(c1OC)C(=O)N1c3ccccc3C(=O)N(c3ccccc3)C21 (stereo not given) | 65* | 0 | 0 | 2 | -13 | 16 | 62* | 69*
S=C(Nc1ccccc1)Nc1nc2ccccc2n1CCOc1ccccc1 | 51* | 4 | -6 | 20 | 42 | 98* | 24 | nt
O=C1CN(C(=O)c2ccccc2)c2ccccc2N1 | -7 | -1 | 0 | -7 | 4 | 9 | nt | nt
C[C@@]12C(=O)Nc3cc(Cl)ccc3C(=O)N1[C@H]1c3cc(Cl)ccc3OC[C@@H]1[C@@H]2c1ccccc1 | 61* | 1 | 1 | -3 | nt | nt | 26 | nt
CCCCCCCC(=O)Nc1ccc(C(=O)N/N=C/c2cccc([N+](=O)[O-])c2)cc1 | 88* | -1 | -1 | 95* | 9 | 14 | 19 | nt
CCCCCCN(C(=O)CCCCCN1C(=O)NC(c2ccc([N+](=O)[O-])cc2)C(C(=O)OCc2ccccc2)=C1C)C(C(=O)NCCCC)c1ccc(OCC(=O)OC)c(C(=O)OC)c1 (stereo not given) | 34 | nt | nt | -1 | 18 | 54 | nt | nt
O=C(NC(=S)Nc1ccc(NC(=O)c2ccco2)cc1)c1ccccc1 | 36 | -3 | 2 | 0 | -1 | -9 | nt | nt
N#C/C(=C\c1ccc(OCc2ccc(C(=O)O)cc2)cc1)C(=O)N1CCOCC1 | 55* | 1 | -2 | 4 | 0 | 25 | 44* | 21
CN1C(=O)N(CC(=O)N2CCN(S(=O)(=O)c3ccc4c(c3)CCC4)CC2)C(=O)C12CCCCC2 | 23 | 0 | 1 | nt | nt | nt | nt | nt
CCC(=O)NC(=S)Nc1ccc(NC(=O)c2ccc(OC)cc2)cc1 | 13 | 3 | -4 | nt | 3 | -14 | nt | nt
COc1ccc(-c2ccc3c(c2)S(=O)(=O)c2cccc(C(=O)NCCOc4ccccc4Cl)c2C3=O)cc1OC | 95* | 0 | -5 | 91* | nt | nt | 28 | nt
CC(=O)C(C(C)=O)c1c(Cl)c(O)c(O)c2c(C(=O)c3ccccc3)coc12 | 60* | 3 | -15 | 128* | -2 | 71 | 34 | nt
COc1ccccc1NC(=S)NCCC(c1ccccc1)c1ccccc1 | 23 | 30 | 1 | -1 | nt | -2 | nt | nt
COc1ccc(C(=O)/C=C2/C(=O)Nc3ccccc32)cc1OC | 39 | 0 | 8 | -15 | 0 | 25 | nt | nt
CCOc1cccc(/C=N/NC(=O)c2cc(C3CC3)[nH]n2)c1O | 59* | -2 | 2 | 96* | 0 | 128* | 26 | nt
C#CC[N+](C)(C)CCCCCCCCCCCC | 84* | 6 | -2 | 101* | 26 | 50 | 80* | 37*
COc1cc(SC#N)ccc1N=Cc1c(C)[nH]n(-c2ccc(C)c(C)c2)c1=O | 87* | 4 | 5 | 79* | 5 | 97* | 91* | 52*
COC(=O)c1[nH]c2cc(OC)c(OC)cc2c1/C=N/Nc1ccccc1 | 79* | 4 | -22 | 5 | 10 | 53 | 25 | 85*
CC(C)(C)OC(=O)N1CCC(NC(=O)c2[nH]cnc2C(=O)Nc2ccc(Cl)cc2)CC1 | 52* | -1 | 27* | -8 | nt | 89* | 53* | 53*
COc1ccc(C2CCCN2CC(O)COc2ccccc2C(C)C)cc1 (stereo not given) | 37 | 3 | -3 | 0 | 5 | 32 | nt | nt
COc1cc(-n2c(=O)c3ccccc3n(CC(=O)c3ccccc3)c2=O)cc(OC)c1OC | 83* | 0 | -2 | 5 | -18 | -14 | 4 | nt
Cn1c(CC(=O)Nc2ccc(F)cc2)nnc1SCC(=O)Nc1nncs1 | 6 | 0 | 0 | -7 | 0 | -2 | nt | nt
Cn1c(=O)[nH]c(=O)c2c1nc(N/N=C/c1ccncc1)n2Cc1ccc(F)cc1 | 27 | 5 | -1 | 3 | -9 | -30 | nt | nt
O=C(CSCc1cc(=O)n2nc(C3CC3)sc2n1)Nc1ccccc1Cl | -2 | -3 | -4 | 0 | 2 | 1 | nt | nt
SMILES | Mdm2-MdmX inh | MPTP inh | GRIN3A LBD mod | Beta apoptosis | SKKanGAS inh | CSC inhib | Mdm2 MdmX conf | FLuc counter
Cc1cc(F)ccc1S(=O)(=O)N1CCCOC1CNC(=O)C(=O)NCCc1ccco1 (stereo not given) | nt | -1 | nt | nt | nt | nt | nt | nt
Cc1cc(C)n2nc(SCC(=O)Nc3ccccc3C)nc2n1 | 20 | 0 | -1 | 0 | 0 | nt | nt | nt
O=C(C(O)c1ccccc1)N1CCN(S(=O)(=O)c2ccc(OC(F)(F)F)cc2)CC1 (stereo not given) | nt | 0 | nt | nt | nt | nt | nt | nt
Brc1ccc(NCc2cccc3ccccc23)nc1 | 15 | 2 | -8 | -13 | 27 | 27 | nt | nt
CCOC(=O)C(Oc1ccc2c(-c3ccc(OC)cc3)cc(=O)oc2c1C)c1ccccc1 (stereo not given) | 26 | 8 | -1 | 21 | -1 | 21 | nt | nt
Cc1ccc(CNC(=O)c2ccc(N3CCC4(CC3)CC(c3ccccc3)=NO4)c(NC(=O)c3c(Cl)cccc3Cl)c2)cc1 | 14 | 0 | 1 | -5 | 5 | 1 | nt | nt
Cn1nccc1-c1coc2c(C(=O)NCc3ccccc3)cccc12 | nt | 1 | nt | nt | nt | nt | nt | nt
Cc1ccc(S(=O)(=O)CCC(=O)Nc2nc(-c3ccncc3)cs2)cc1 | 88* | -2 | 2 | -18 | 0 | -7 | 58* | 37*
COC(=O)c1ccc2nc(-c3ccc(F)cc3)c(Cc3ccccc3C(F)(F)F)n2c1 | nt | 2 | nt | nt | nt | nt | nt | nt
COc1cccc(/C=C/C(=O)c2cccc([N+](=O)[O-])c2)c1 | 26 | 0 | -5 | -5 | -5 | 12 | nt | nt
CCCn1c2ccccc2c2cnn(CC(=O)N3CCN(C4CCCCC4)CC3)c(=O)c21 | 55* | 0 | 0 | 1 | -4 | 1 | 30 | nt
COc1ccc(C2c3ccc4ccccc4c3Oc3ncn(CCO)c(=N)c32)cc1 (stereo not given) | 97* | -2 | -4 | 3 | 3 | 35 | 51* | 76*
COc1ccc(-c2cc3c(=O)n(CC(=O)Nc4ccc(C(C)=O)cc4)ncn3n2)cc1 | 58* | -1 | -1 | 4 | 3 | -5 | 34 | 105*
Fc1ccc(NC(=S)Nc2ccc(Cl)cc2Cl)cc1 | 10 | nt | 1 | -3 | -18 | 3 | nt | nt
COc1ccccc1Cn1c(C)nc2ccccc21 | 9 | 17 | 2 | 4 | 45 | -13 | nt | nt
O=C(ONC1=NCCCCC1)c1c(F)cccc1F | 65* | 0 | 2 | -5 | -6 | 7 | 27 | nt
CN(C)CCCNC(=O)/C(=C\c1ccc(-c2ccc(Br)cc2)o1)NC(=O)c1ccccc1 | 100* | -3 | -1 | 12 | 1 | 14 | 52* | 29
CCOC(=O)/C=C/C(=O)OCC(=O)N1CCN(C(=O)c2ccco2)CC1 | 1 | 0 | 2 | -14 | -2 | 1 | nt | nt
CCCCCNC(=O)c1nc(-c2c(F)cccc2F)oc1-c1ccccc1 | nt | 9 | nt | nt | nt | nt | nt | nt
